Common to all, as to assay: NCI-60 one-dose screen, 48 h (100 = growth as untreated, 0 = no growth, -100 = all killed)
One test deals with SR leukemia. The settings on record: 10 µM unless noted.
The test system of a further test is RPMI-8226 leukemia. The settings on record: 10 µM unless noted.
In another test the test system is OVCAR-8 ovarian. The settings on record: 10 µM unless noted.
A further test has as its system OVCAR-5 ovarian. The settings on record: 10 µM unless noted.
The next test concerns OVCAR-4 ovarian. The settings on record: 10 µM unless noted.
The test system of another test is SK-OV-3 ovarian. The settings on record: 10 µM unless noted.
A further test deals with IGROV1 ovarian. The settings on record: 10 µM unless noted.
In another test the test system is OVCAR-3 ovarian. The settings on record: 10 µM unless noted.
The next test concerns HS 578T breast. The settings on record: 10 µM.
The subject of the next test is NCI/ADR-RES ovarian. The settings on record: 10 µM unless noted.
The next test has as its system T-47D breast. The settings on record: 10 µM unless noted.
For the next test, the system named is BT-549 breast. The settings on record: 10 µM unless noted.
The next test deals with MDA-MB-435 melanoma. The settings on record: 10 µM unless noted.
The subject of another test is SW-620 colon. The settings on record: 10 µM unless noted.
A further test relates to MCF7 breast. The settings on record: 10 µM unless noted.
The subject of another test is HCT-116 colon. The settings on record: 10 µM unless noted.
A further test has as its system HCC-2998 colon. The settings on record: 10 µM.
A further test deals with KM12 colon. The settings on record: 10 µM unless noted.

Structures are written as SMILES. About 83,000 compounds went through this panel and 20% of them were active in at least one assay; those are over-represented in the sample as a whole.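 In brief: 96-well plates, 48 h treatment, single concentration, percent growth endpoint.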 A number with no mark means an inactive call. Active and inactive are the calls of the source. The calls were made as follows: active = growth percent below 10; inactive = the rest.

With `Cc1ccc(N=C2CSc3nnc(-c4csc5c4CCCC5)n3N2)cc1`, the growth in the test with SR leukemia is 32.2%; with RPMI-8226 leukemia, 24.7%; with OVCAR-8 ovarian it was 35.1%; in the test with OVCAR-5 ovarian, 54.4%; in the test on OVCAR-4 ovarian, 62.1%; in the test with SK-OV-3 ovarian it was 27.6%. Besides, the growth in the test on IGROV1 ovarian is 53.3%; in the test on OVCAR-3 ovarian it was -21.4% (active); in the test with HS 578T breast, 38.8%; in the test with NCI/ADR-RES ovarian, 1.16% (active); with T-47D breast it was 48.2%; with BT-549 breast, 31.3%. For the same molecule, the growth in the test on MDA-MB-435 melanoma was -25.1% (active); with SW-620 colon, 29.9%; in the test on MCF7 breast it was 21.4%; in the test with HCT-116 colon, 13.9%; with HCC-2998 colon, 30.3%; with KM12 colon, 24%.
As to `NC(=O)N1N=C(c2ccc(Cl)cc2)CC1c1cn(-c2ccccc2)nc1-c1ccc(Cl)cc1` (stereo not given), the growth was 67.3% with SR leukemia; 70.9% in the test with RPMI-8226 leukemia; 36.8% in the test on OVCAR-8 ovarian; 94.6% in the test on OVCAR-5 ovarian; 14% in the test with OVCAR-4 ovarian; 50.9% with SK-OV-3 ovarian. Besides, the growth was 68.8% in the test with IGROV1 ovarian; 78.1% with OVCAR-3 ovarian; 50.8% with HS 578T breast; 47.8% in the test with NCI/ADR-RES ovarian; 45.6% in the test on T-47D breast; 98.9% in the test with BT-549 breast. Also, the growth in the test on MDA-MB-435 melanoma was 75.2%; in the test on SW-620 colon, 84.8%; with MCF7 breast, 63.7%; with HCT-116 colon it was 31.9%; with HCC-2998 colon it was 78.6%; in the test on KM12 colon it was 62.7%.
As to `CSc1nc2ncnc(SC)c2[nH]1`, the growth in the test with SR leukemia is 90.3%; with RPMI-8226 leukemia it was 106%; in the test on OVCAR-8 ovarian, 103%; in the test on OVCAR-5 ovarian it was 102%; in the test on OVCAR-4 ovarian, 101%; in the test on SK-OV-3 ovarian, 79.3%. In addition, the growth with IGROV1 ovarian is 114%; with OVCAR-3 ovarian, 115%; with HS 578T breast it was 105%; with NCI/ADR-RES ovarian it was 108%; in the test on T-47D breast, 105%; with BT-549 breast it was 93.3%. Besides, the growth in the test with MDA-MB-435 melanoma was 100%; in the test on SW-620 colon, 109%; in the test with MCF7 breast it was 93.1%; in the test with HCT-116 colon it was 81.4%; in the test with HCC-2998 colon it was 113%; in the test on KM12 colon, 106%.
For `COc1cc(-c2cc(-c3ccc(Nc4ccnc5cc(Cl)ccc45)cc3)nc(N3CCOCC3)n2)cc(OC)c1OC`, the growth with SR leukemia is -10.7% (active); with RPMI-8226 leukemia, -5.21% (active); with OVCAR-8 ovarian, 9.73% (active); with OVCAR-5 ovarian it was 55.5%; in the test on OVCAR-4 ovarian, -48.3% (active); with SK-OV-3 ovarian, 98.6%. For the same molecule, the growth with IGROV1 ovarian is 1.69% (active); in the test with OVCAR-3 ovarian, -47.7% (active); with HS 578T breast, 3.06% (active); in the test with NCI/ADR-RES ovarian, 9.9% (active); with T-47D breast, 12.8%; with BT-549 breast, 24.4%. Moreover, the growth in the test on MDA-MB-435 melanoma is -35% (active); in the test on SW-620 colon, 1.68% (active); in the test on MCF7 breast, 4.34% (active); in the test on HCT-116 colon, -63.3% (active); with HCC-2998 colon, 18.7%; in the test on KM12 colon, 25.2%.
On to `COc1cnc2c(c1)C(=O)c1c-2n(CCCn2ccnc2)c(=O)c2cc(Cl)ccc12`, for which the growth is -10.3% (active) with SR leukemia; -15.3% (active) with RPMI-8226 leukemia; 17.4% with OVCAR-8 ovarian; 26.6% with OVCAR-5 ovarian; 40.4% in the test with OVCAR-4 ovarian; -28% (active) in the test with SK-OV-3 ovarian. Besides, the growth in the test with IGROV1 ovarian was 35.2%; in the test on OVCAR-3 ovarian, -8.34% (active); with HS 578T breast, 75.1%; with NCI/ADR-RES ovarian it was 4.79% (active); with T-47D breast, -1.88% (active); in the test with BT-549 breast, 13.2%. In addition, the growth in the test on MDA-MB-435 melanoma is 11%; in the test on SW-620 colon it was 20.1%; in the test on MCF7 breast, 7.47% (active); with HCT-116 colon, -20.7% (active); in the test with HCC-2998 colon, 31.6%; in the test on KM12 colon it was 9.84% (active).
Consider `COc1cc2cc(NCc3ccc(F)cc3)nc(C)c2cc1OC`, for which the growth in the test with SR leukemia was 22.2%; in the test with RPMI-8226 leukemia, 14.2%; with OVCAR-8 ovarian it was 51%; in the test on OVCAR-5 ovarian, 53.4%; in the test with OVCAR-4 ovarian, 96.7%; in the test on SK-OV-3 ovarian it was 75.3%. In addition, the growth with IGROV1 ovarian is 59.1%; in the test on OVCAR-3 ovarian, 68.2%; in the test with HS 578T breast, 75.8%; with NCI/ADR-RES ovarian it was 44.4%; in the test with T-47D breast, 53.2%; in the test with BT-549 breast it was 29%. For the same molecule, the growth in the test on MDA-MB-435 melanoma is 24.6%; in the test with SW-620 colon, 21.8%; with MCF7 breast, 68.6%; in the test on HCT-116 colon, 9.34% (active); in the test on HCC-2998 colon, 42.3%; in the test with KM12 colon, 42.3%.
For the molecule `COc1ccc(-c2nocc2-c2cc(OC)c(OC)c(OC)c2)cc1`, the growth is 23.6% with SR leukemia; 30.7% in the test with RPMI-8226 leukemia; 28.4% in the test with OVCAR-8 ovarian; 51% in the test on OVCAR-5 ovarian; 45.7% in the test on OVCAR-4 ovarian; 22.5% with SK-OV-3 ovarian. Moreover, the growth with IGROV1 ovarian is 46.6%; in the test with OVCAR-3 ovarian, -10.9% (active); in the test on HS 578T breast, 27.4%; in the test on NCI/ADR-RES ovarian, -19.5% (active); in the test on T-47D breast it was 39.6%; in the test with BT-549 breast, 48.5%. For the same molecule, the growth with MDA-MB-435 melanoma is -54.4% (active); with SW-620 colon it was 21.4%; in the test with MCF7 breast, 24.3%; in the test with HCT-116 colon it was 6.36% (active); in the test on HCC-2998 colon it was 13.4%; in the test with KM12 colon it was 12.4%.
Consider `CC(C)[C@@H]1CC[C@]2(CO2)[C@@H]2C(=O)OCC(C(=O)O)=C[C@H]21`, for which the growth is -4.75% (active) in the test on SR leukemia; -34.6% (active) in the test with RPMI-8226 leukemia; 4.64% (active) in the test on OVCAR-8 ovarian; 22% in the test on OVCAR-5 ovarian; 12.7% in the test on OVCAR-4 ovarian; 15.7% in the test on SK-OV-3 ovarian. Moreover, the growth is 5.4% (active) in the test on IGROV1 ovarian; 5.83% (active) with OVCAR-3 ovarian; -5.29% (active) with HS 578T breast; -12.1% (active) in the test on NCI/ADR-RES ovarian; 12.3% in the test on T-47D breast; -5.36% (active) in the test on BT-549 breast. Further, the growth with MDA-MB-435 melanoma was -6.19% (active); in the test on SW-620 colon, 5.52% (active); in the test with MCF7 breast, 45.3%; in the test with HCT-116 colon, 3.63% (active); in the test with HCC-2998 colon it was 4.07% (active); in the test on KM12 colon it was 2.53% (active).
For `O=C(CNc1nc(-c2ccc(Cl)cc2)cs1)Nc1ccc(-c2nc3ccccc3s2)cc1`, the growth with SR leukemia is 89.7%; in the test on RPMI-8226 leukemia, 87.4%; in the test on OVCAR-8 ovarian it was 98%; in the test on OVCAR-5 ovarian, 90.4%; in the test on OVCAR-4 ovarian it was 70.5%; with SK-OV-3 ovarian, 95%. Moreover, the growth in the test on IGROV1 ovarian was 59.1%; with OVCAR-3 ovarian, 94%; with HS 578T breast it was 91.3%; with NCI/ADR-RES ovarian it was 94.2%; in the test on T-47D breast, 56.1%; in the test on BT-549 breast it was 107%. Also, the growth in the test on MDA-MB-435 melanoma was 104%; in the test on SW-620 colon, 99.9%; in the test with MCF7 breast it was 29.9%; in the test on HCT-116 colon it was 95.5%; with HCC-2998 colon, 97.5%; with KM12 colon it was 99%.
As to `CC(N)C(Cc1ccccc1)c1ccc(Cl)cc1` (stereo not given), the growth in the test with SR leukemia is 67.9%; in the test on RPMI-8226 leukemia, 94.5%; in the test on OVCAR-8 ovarian, 96.1%; with OVCAR-5 ovarian it was 80.8%; in the test on OVCAR-4 ovarian, 85.8%; in the test with SK-OV-3 ovarian, 72.5%. In addition, the growth in the test with IGROV1 ovarian was 94.8%; with OVCAR-3 ovarian it was 102%; with HS 578T breast, 86.2%; with NCI/ADR-RES ovarian, 95.7%; in the test on T-47D breast it was 75.5%; in the test with BT-549 breast it was 88.4%. Also, the growth in the test on MDA-MB-435 melanoma is 94.1%; in the test on SW-620 colon it was 88.9%; in the test on MCF7 breast it was 90.3%; in the test with HCT-116 colon, 78.8%; in the test with HCC-2998 colon, 84.5%; with KM12 colon, 98.9%.

Values taken from PubChem BioAssay (NCI).
